Reference: ChEMBL document CHEMBL5308504, “Tm Shift (DSF) assay results for EUbOPEN Chemogenomics Library” (2023)

Key:
Settings in all cases: Compound concentration 20.0 uM, Protein concentration 2.0 uM, Result type QC Liability
[1] = molecular target: Tyrosine-protein kinase ABL1 (Homo sapiens) (UniProt P00519)
[2] = molecular target: Cyclin-dependent kinase 2 (Homo sapiens) (UniProt P24941)
[3] = molecular target: Casein kinase I isoform delta (Homo sapiens) (UniProt P48730)
[4] = molecular target: Glycogen synthase kinase-3 beta (Homo sapiens) (UniProt P49841)
Glycogen synthase kinase-3 beta (Homo sapiens), sequence (P49841 whole entry, looked up): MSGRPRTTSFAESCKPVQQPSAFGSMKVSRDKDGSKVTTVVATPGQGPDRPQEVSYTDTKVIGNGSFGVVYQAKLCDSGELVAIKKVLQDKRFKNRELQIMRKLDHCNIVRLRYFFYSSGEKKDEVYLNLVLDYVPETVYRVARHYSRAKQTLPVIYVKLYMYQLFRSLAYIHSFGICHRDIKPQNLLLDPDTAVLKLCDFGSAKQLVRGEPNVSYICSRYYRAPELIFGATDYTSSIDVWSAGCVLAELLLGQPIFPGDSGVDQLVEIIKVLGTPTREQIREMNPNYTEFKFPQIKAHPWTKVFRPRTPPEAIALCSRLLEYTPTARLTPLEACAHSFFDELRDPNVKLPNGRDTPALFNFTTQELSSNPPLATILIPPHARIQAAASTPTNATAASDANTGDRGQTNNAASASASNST

[5] = molecular target: Mitogen-activated protein kinase 1 (Homo sapiens) (UniProt P28482)
Mitogen-activated protein kinase 1 (Homo sapiens), sequence (P28482 whole entry): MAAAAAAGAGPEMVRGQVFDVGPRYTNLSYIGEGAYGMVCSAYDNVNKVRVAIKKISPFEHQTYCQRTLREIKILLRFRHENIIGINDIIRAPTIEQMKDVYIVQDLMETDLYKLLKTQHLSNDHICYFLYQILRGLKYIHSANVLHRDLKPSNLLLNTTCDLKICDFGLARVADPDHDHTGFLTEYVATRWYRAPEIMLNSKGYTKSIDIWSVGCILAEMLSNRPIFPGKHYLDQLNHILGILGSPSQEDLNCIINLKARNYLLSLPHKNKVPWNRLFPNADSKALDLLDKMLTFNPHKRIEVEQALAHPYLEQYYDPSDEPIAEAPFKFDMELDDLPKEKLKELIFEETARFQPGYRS

[6] = molecular target: T1, Aurora kinase A (Homo sapiens) (UniProt O14965)
T1 sequence (whole entry): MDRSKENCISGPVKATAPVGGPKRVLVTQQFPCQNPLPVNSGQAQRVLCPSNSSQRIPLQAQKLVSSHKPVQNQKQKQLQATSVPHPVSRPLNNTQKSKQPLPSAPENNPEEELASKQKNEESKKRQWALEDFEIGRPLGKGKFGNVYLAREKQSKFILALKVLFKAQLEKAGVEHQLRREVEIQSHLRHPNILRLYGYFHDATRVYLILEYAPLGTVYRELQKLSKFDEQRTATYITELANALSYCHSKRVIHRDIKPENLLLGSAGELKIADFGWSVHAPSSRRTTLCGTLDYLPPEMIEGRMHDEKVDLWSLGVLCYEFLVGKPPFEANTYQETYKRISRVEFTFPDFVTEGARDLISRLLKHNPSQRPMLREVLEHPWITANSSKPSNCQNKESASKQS

Casein kinase I isoform delta (Homo sapiens), sequence (P48730 whole entry, looked up, canonical isoform): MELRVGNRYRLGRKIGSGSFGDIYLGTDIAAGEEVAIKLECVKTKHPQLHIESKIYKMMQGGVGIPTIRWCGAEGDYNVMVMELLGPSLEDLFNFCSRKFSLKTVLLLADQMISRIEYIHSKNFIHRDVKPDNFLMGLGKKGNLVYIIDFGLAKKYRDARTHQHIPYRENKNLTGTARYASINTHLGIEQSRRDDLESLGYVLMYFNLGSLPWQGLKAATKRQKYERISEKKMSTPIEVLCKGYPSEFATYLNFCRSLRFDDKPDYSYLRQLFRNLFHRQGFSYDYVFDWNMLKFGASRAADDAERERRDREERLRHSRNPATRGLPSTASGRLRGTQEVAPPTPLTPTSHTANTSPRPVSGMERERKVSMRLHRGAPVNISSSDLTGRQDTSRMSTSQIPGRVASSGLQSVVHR
Tyrosine-protein kinase ABL1 (Homo sapiens), sequence (P00519 whole entry): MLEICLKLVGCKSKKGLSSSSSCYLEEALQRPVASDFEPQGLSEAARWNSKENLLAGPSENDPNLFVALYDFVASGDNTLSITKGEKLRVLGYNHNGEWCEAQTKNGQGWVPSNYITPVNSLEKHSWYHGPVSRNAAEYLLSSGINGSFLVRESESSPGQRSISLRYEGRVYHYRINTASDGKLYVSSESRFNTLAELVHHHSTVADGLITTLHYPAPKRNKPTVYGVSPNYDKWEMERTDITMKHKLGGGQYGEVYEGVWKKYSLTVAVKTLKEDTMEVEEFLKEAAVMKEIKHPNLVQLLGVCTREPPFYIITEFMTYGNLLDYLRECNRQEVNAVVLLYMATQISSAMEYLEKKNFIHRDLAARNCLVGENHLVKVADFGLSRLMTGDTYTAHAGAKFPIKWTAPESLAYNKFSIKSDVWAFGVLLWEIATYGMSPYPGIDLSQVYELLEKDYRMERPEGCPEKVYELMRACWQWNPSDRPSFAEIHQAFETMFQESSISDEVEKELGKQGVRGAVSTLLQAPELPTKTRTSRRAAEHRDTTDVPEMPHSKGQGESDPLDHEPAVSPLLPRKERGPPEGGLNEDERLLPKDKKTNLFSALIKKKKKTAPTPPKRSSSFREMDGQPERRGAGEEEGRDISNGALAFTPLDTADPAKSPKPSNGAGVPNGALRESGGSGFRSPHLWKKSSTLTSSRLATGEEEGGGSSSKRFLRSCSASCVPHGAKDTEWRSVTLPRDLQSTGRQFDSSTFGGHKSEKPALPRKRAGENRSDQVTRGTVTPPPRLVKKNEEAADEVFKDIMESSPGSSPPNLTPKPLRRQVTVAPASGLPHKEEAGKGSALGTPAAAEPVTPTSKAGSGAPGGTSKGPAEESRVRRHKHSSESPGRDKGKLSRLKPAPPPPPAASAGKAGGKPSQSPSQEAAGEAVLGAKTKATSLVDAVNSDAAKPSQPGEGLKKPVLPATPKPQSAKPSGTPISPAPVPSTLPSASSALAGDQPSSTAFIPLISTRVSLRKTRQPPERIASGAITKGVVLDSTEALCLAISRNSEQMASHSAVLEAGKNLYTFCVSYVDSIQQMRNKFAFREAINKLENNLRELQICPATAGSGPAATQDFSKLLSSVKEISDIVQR

Structure (SMILES)	ΔTm [1] [°C]	ΔTm [2] [°C]	ΔTm [3] [°C]	ΔTm [4] [°C]	ΔTm [5] [°C]	ΔTm [6] [°C]
C[C@@H]1Cc2c([nH]c3ccccc23)[C@@H](c2c(F)cc(/C=C/C(=O)O)cc2F)N1CC(C)(C)F	-0.24	-0.07	0.64	0	0.55	-0.16
CC(=O)N(CCN(C)C)c1ccc(N/C(=C2\C(=O)Nc3cc(Cl)ccc32)c2ccccc2)cn1	8.38	3.16	2.87	11.3	0.38	7.54
COc1cc(O)c(C(CC(=O)N2C[C@H](C)C[C@H](C)C2)c2ccc3c(c2)OCO3)c(OC)c1 (some centres not stated)	4.29	0.29	0.17	1	0.25	0.33
Cc1cc(Cn2c(N3CC4(CNC4)C3)nc3cc(Cl)cc(N4CCN(C)CC4)c32)cc(C)c1F	-0.24	0.2	0.39	-1.71	0.34	0.08
Cc1ncsc1-c1ccc(CNC(=O)[C@@H]2C[C@@H](O)CN2C(=O)[C@@H](NC(=O)C2(F)CC2)C(C)(C)C)c(OCCOc2ccc(CN3CCN(c4cc(-c5ccccc5O)nnc4N)CC3)cc2)c1	0.25	4.72	2.6	9.47	-1.54	3.64
COc1ccc(C(=O)N[C@H](C)c2cccc(C(=O)Nc3nc4c(s3)CN(C)CC4)c2)cc1C	0.22	0.42	0.41	-0.51	0.45	0.16
CCn1c(CNC(=O)c2ncc(C)nc2N)[n+](CC)c2ccc(C(=O)N(C)CCN(C)C)cc21	0.1	0.39	0.2	-0.02	0.08	-0.29
C[C@@H]1CC(=O)N(C2CC2)N=C1c1ccc(NC(=O)N2Cc3ccncc3C2)cc1	0.36	0.35	0.2	-0.86	0.29	0.22
CNC(=O)c1ccc2c(c1)NC(=O)/C2=C(\Nc1ccc(CN2CCCCC2)cc1)c1ccccc1	7.98	0.46	0.03	1.71	0.02	3.8
O=C(Nc1ccc(-n2nc(-c3cccnc3)cc2C(F)(F)F)cn1)c1ccc(-c2ccccc2)c(F)c1	-0.47	-0.05	-0.18	-0.91	0.06	0.04
O=C(Nc1cc2cc[nH]c(=O)c2cc1Cl)[C@H]1CNC[C@@H]1c1cccnc1	0.03	0.53	0.29	-0.6	0.49	-0.12
Cc1[nH]nc(C(F)(F)F)c1Cc1sc2c(c1C(=O)N1C[C@](C)(O)CO1)c(=O)n(C)c(=O)n2C(C)C	0.24	0.67	-0.27	0.32	0.23	-0.32
COc1cccc(Cn2cc(C(=O)Nc3ccc(C)c(S(=O)(=O)N4CCOCC4)c3)c(-c3ccc(C)cc3)n2)c1	4.84	3.65	-0.33	1.92	-3.66	3.73
CN(C)c1ncc2cc(-c3ccc(-c4ncccc4F)cc3Cl)c(=O)n(C[C@H]3OC[C@H](N)CO3)c2n1	-0.17	0.29	0.68	-0.87	-0.05	-1.8
O=C(Cc1ccccc1)Nc1nnc(N2C[C@H]3C[C@@H]2CN3c2cccnn2)s1	0.09	0.52	-0.12	-0.33	0.33	-0.14
OC(c1ccc(-c2ccc(CN3CCN(Cc4ccncc4)CC3)cc2)c(F)c1)(C(F)(F)F)C(F)(F)F	-0.1	0.64	-0.18	-0.86	0.02	-1.1
CN[C@@H](C)C(=O)N[C@H]1CN(C(=O)CC(C)C)CC[C@H]2CC[C@@H](C(=O)NC(c3ccccc3)c3ccccc3)N2C1=O	-0.01	0.45	0.05	-0.59	0.19	0.17
CCN(CC)C(=O)C1CN2CCc3cc(OC)c(OC)cc3C2CC1OC(C)=O (configuration not stated)	-0.43	0.69	-0.03	-1.02	0.11	-0.04
Cc1ccc(-c2cn3nc(C(=O)NC4(c5ccc(F)cc5)CN(C)C4)c(C(C)C)c3c(=O)[nH]2)cc1C	-0.12	0.03	0.69	-0.83	0.08	0.49
COc1cc(Nc2cnc(C#N)c(O[C@H](C)CN(C)C)n2)ncc1-c1cnn(C)c1	3.91	0.23	2.14	3.03	0.5	1.18
CN1C(=O)c2c(nn(Cc3ccc(-c4cccc(F)n4)cc3)c2Nc2ccccc2)N2C1=N[C@@H]1CCC[C@@H]12	0.4	0	0.16	3.99	-0.56	-0.49
CC1CCN(c2ccnc(NCc3cn(C)cn3)n2)CC1	-1.33	0.15	0.29	-0.33	0.75	-0.52
CC(C)c1cnc(NC(=O)Cc2ccccc2)s1	1.04	4.66	2.55	3.64	0.91	-0.53
Cc1cccc(CC(=O)N2CCc3c2ccc(-c2cn(C)c4ncnc(N)c24)c3F)n1	2.48	0.14	0.49	-0.92	0.15	0.37

Structure (SMILES)	ΔTm [1] [°C]	ΔTm [2] [°C]	ΔTm [3] [°C]	ΔTm [4] [°C]	ΔTm [5] [°C]	ΔTm [6] [°C]
CCN1C(=O)c2cc(C)ccc2N(C)c2ncccc21	-0.36	0.32	0.14	-0.36	0.23	0.08
Cc1cc2c(cc(C(=O)N[C@H](CO)c3ccc(S(=O)(=O)CC(=O)O)cc3)n2C)c(Cl)c1Cl	1.12	-0.15	-1.41	-0.78	0.62	3.77
CCC(C)(C)CC[C@H](NC(=O)N1CCOCC1)C(=O)NC1(C#N)CCN(C)CC1	-0.14	0.95	0.34	0.11	0.54	0.69
C[C@H](NC(=O)c1cc(Cl)ccc1Oc1ccc(F)cc1)c1ccc(C(=O)O)cc1	-0.11	0.27	-2.45	0.51	0.18	-0.14
C/C=C1\C(=O)CC2C3CCC4=CC(=O)CC[C@]4(C)C3CC[C@]12C (some centres not stated)	0.07	-0.3	0.63	-1.05	0.47	-1.78
CC(=O)Oc1ccc2c(c1)[C@@]1(C)CCC[C@](C)(C(=O)OC(=O)[C@@]3(C)CCC[C@]4(C)c5cc(OC(C)=O)ccc5CC[C@@H]34)[C@@H]1CC2	0.17	0.49	0.28	-0.85	-2.79	-1.32
Cc1nc2ccc(Oc3ccc(F)cc3)cc2c(=O)n1C[C@H]1CCCN(C(C)C)C1	0.92	0.32	0.35	-0.38	0.41	0.12
Cc1cc(OC2CCS(=O)(=O)CC2)cc(C)c1-c1cccc(COc2ccc(CCC(=O)O)c(F)c2)c1	-0.51	-2.34	0.59	-4.55	-0.4	-1.9
CCc1nc(C2CCC2)n2nc(-c3ccccc3)[nH]c(=O)c12	0.18	1.98	0.4	1.45	0.11	1.13
Cc1nc2c(cc1F)c(-c1nnc3c(n1)NC(=O)C3(C)C)nn2Cc1cccc(F)c1F	0.8	0.74	0.12	-0.14	0.44	-0.06
CNC(=O)c1ccc(C)c(-n2c(C)cc(OCc3ccc(F)cc3F)c(Br)c2=O)c1	-0.5	-0.88	-0.45	-1.44	-0.46	-1.48
COCCCS(=O)(=O)c1cc(C)c(-c2ccc(F)c3c2CC[C@H]3Oc2ccc3c(c2)OC[C@H]3CC(=O)O)c(C)c1	0.43	0	0.06	0	0	-0.86
CN1CCN(c2ccnc(NCCc3ccccc3)n2)CC1	0.08	0.11	0.22	-0.49	0.69	-0.92
Clc1ccc(-c2nc3sccn3c2/C=N/OCc2ccc(Cl)c(Cl)c2)cc1	-0.76	-0.94	-2.09	-0.83	-0.15	-1.05
Cc1ccc(-n2nc(C(C)(C)C)cc2NC(=O)Nc2ccccc2F)cc1	1.53	1.51	2.52	-0.41	3.34	-1.69
Fc1ccc(Cl)cc1-c1nc(Nc2ccncc2)c2nccnc2n1	0.4	1.19	2.24	0.58	0.56	-0.16
Cn1ncc(NC(=O)c2nc(-c3c(F)cccc3F)sc2N)c1N1CC[C@@H](N)[C@H](F)CC1	0.6	1.59	0.57	12.4	0.32	0.87
C[C@@H]1C[C@H](C)CN(c2ncc(Cl)c(Nc3ccc4c(c3)cc(OC(C)(C)C(=O)O)c(=O)n4C)n2)C1	-0.58	0.18	-0.08	-1.47	0.14	0.18
CC(C)(C#Cc1ccc(NC(=O)COc2ccccc2C(=O)c2ccccc2)c(Cl)c1)C(=O)O	0.32	-1.47	-0.18	0	-0.94	0.27
CC(C)Oc1ccc(Cc2ccc(NC3=NCCN3)cc2)cc1	0.13	0.19	-0.09	-0.57	-0.5	-0.48
FC(F)c1cncc(-c2ccc3ncc4nnc(C5=CCCOCC5)n4c3c2)c1	0.89	0.55	0.33	2.58	0.41	1.62
Cc1cnc(Nc2ccc(C(=O)N3CCN(C)CC3)cc2)nc1N[C@@H]1CCC[C@@H]1C(N)=O	5.89	6.47	0.27	3.07	1.68	14.7
O=C(O)CCCc1cc2cc(Cl)ccc2n1S(=O)(=O)c1ccc2ncsc2c1	0.34	0.24	1.03	-2.46	0.26	-0.83
